{"source": "the supplement of paper PMC11417369", "note": "± gives the standard deviation of the averaged measurements. Whole data set: some 25,000 sequences, median “ln(normalized median fluorescence intensity)” near 10, cut for the highest 2% near 12. For the sample, the highest values were picked, then their nearest neighbours and some sequences at random."}
{"tested_on": "PfAP2-G AP2 domain (GST-tagged)", "experiment": "gcPBM binding intensity (ln(normalized median fluorescence intensity)); higher = stronger DNA binding", "summary_of_the_method": "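GST-fused DNA-binding domains of P. falciparum, expressed in E. coli, were applied at about 25 μg on average for 1 h to an Agilent 4 × 180k array of primer-extended double-stranded 36-bp intergenic genomic probes and negative controls. Binding intensity is the highest Masliner-normalised natural-log median intensity across replicate spots of either probe orientation, measured with Alexa488 anti-GST antibody and a 488 nm scan.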"}
{"sequence": "ATTTTATAACATTCATGTACACATTTCATTTATTTG [XGTACX_site3028]", "gcPBM binding intensity (ln)": "11.3 ± 0.77"}
{"sequence": "TACGAATTAAAAAAGAGTACAAATAAAATATCTACA [XGTACX_site7412]", "gcPBM binding intensity (ln)": "11.3 ± 0.84"}
{"sequence": "AATGATTGATTTTATTGTACGTACTCGGAATATGGT [XGTACX_site4976]", "gcPBM binding intensity (ln)": "11.8 ± 1"}
{"sequence": "ATACAGATAGGATGCACACATAATTCAAATACAATA [CACACA_site4531]", "gcPBM binding intensity (ln)": "10.2 ± 0.13"}
{"sequence": "GACATTAAAATGAAATATACATATATATGTATATAT [TGCATGCA_negctrl_site601]", "gcPBM binding intensity (ln)": "9.635 ± 0.049"}
{"sequence": "ATATATATATAATTTGTACACACAAATATGCATATA [CACACA_site9136]", "gcPBM binding intensity (ln)": "11.3 ± 0.88"}
{"sequence": "GTTAATATTTTTGGGGGTACTTAAAAAAAAAAAAAA [XGTACX_site1477]", "gcPBM binding intensity (ln)": "11.7 ± 0.91"}
{"sequence": "ATATGAAAGGTGTACACACGCACACCCAAAAAAATA [CACACA_site2911]", "gcPBM binding intensity (ln)": "11.7 ± 0.95"}
{"sequence": "AAACAAAAGGAAAACATATATATATTAAATGTATAT [CACACA_negctrl_site1663]", "gcPBM binding intensity (ln)": "9.64 ± 0.33"}
{"sequence": "GTATATTTCTTTAAATGTACACATTTTTTTAAAGAG [XGTACX_site1225]", "gcPBM binding intensity (ln)": "11.4 ± 0.98"}
{"sequence": "ATTCTACGCACGCGCACACACAACAAAAAAAAAAAA [CACACA_site3538]", "gcPBM binding intensity (ln)": "10.8 ± 0.68"}
{"sequence": "ATAATAAATTATTATGTACACACATAATAGTATATA [CACACA_site8538]", "gcPBM binding intensity (ln)": "11.3 ± 0.88"}
{"sequence": "TAAAAAAAAAAAAAAGTACACACTTATAAAATATTA [CACACA_site872]", "gcPBM binding intensity (ln)": "11.6 ± 1"}
{"sequence": "TTTATTTTGATTTAATGTACAAATAGTAAAACAAAA [XGTACX_site4789]", "gcPBM binding intensity (ln)": "10.9 ± 0.49"}
{"sequence": "GGCATAAATATATGCACACACAAAAAAAAAAAAAAA [CACACA_site59]", "gcPBM binding intensity (ln)": "10 ± 0.65"}
{"sequence": "ATAGCACATTTTTAAGCACACGTTTATTATATATAT [CACACA_site6084]", "gcPBM binding intensity (ln)": "10.3 ± 0.24"}
{"sequence": "CATACATATACTTTGTGTACATATATATATTATATA [XGTACX_site97]", "gcPBM binding intensity (ln)": "11.4 ± 0.78"}
{"sequence": "TACACATGTTTAAAATGTACGTTTTATAACACACAC [XGTACX_site8229]", "gcPBM binding intensity (ln)": "11.3 ± 0.82"}
{"sequence": "AAAAGTATAATAAATTGTACTAACAAATATTTATGT [XGTACX_site7721]", "gcPBM binding intensity (ln)": "10.9 ± 0.56"}
{"sequence": "AACTTCTTTTTTATAACACACAAAATATAAATACAA [CACACA_site4313]", "gcPBM binding intensity (ln)": "10.2 ± 0.43"}
{"sequence": "TCATATTCCAAAAAAAAAAAAAAAAAAAAAAAAATA [CACACA_negctrl_site1293]", "gcPBM binding intensity (ln)": "9.66 ± 0.3"}
{"sequence": "TATGGAATAATACGCGTACACACATATATATATTAA [CACACA_site132]", "gcPBM binding intensity (ln)": "11.6 ± 0.93"}
{"sequence": "TACATTGTATACATATGTACACATATATATATATAT [XGTACX_site6174]", "gcPBM binding intensity (ln)": "11.5 ± 0.71"}
{"sequence": "AAATCATATTCTTATTTTATTTTTTTTATTTTTTAT [XGTACX_negctrl_site166]", "gcPBM binding intensity (ln)": "9.55 ± 0.17"}
{"sequence": "TGTTATTATTTGTACACACACATATAGATCCTTGTT [CACACA_site7667]", "gcPBM binding intensity (ln)": "11.3 ± 0.83"}
